Screens deposited in PubChem by Sanford-Burnham Center for Chemical Genomics.
In the library only some 1.4% were active in any assay of this set; here they are far more common.
GC-B act: human GC-B receptor activators, primary screen, HEK293 GC-B cells, cGMP TR-FRET, EC30 CNP; 0% at EC30 CNP, 100% saturating CNP; activation, % at 10 µM; 0.11% of 370,000 active; AID 1920062, 2024;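 active means activation at 10 µM reaching about 35% in either raw or pattern-adjusted values, limit read from the data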
APOBEC3A inh: APOBEC3A ssDNA deaminase inhibitors, primary screen, selectivity assay for APOBEC3G inhibitor project, biochemical, FAM/TAMRA oligo cleavage fluorescence | DNA dC->dU-editing enzyme APOBEC-3A (Homo sapiens), P31941 | inhibition, % at 20 µM | AID 493011, 2011 | recombinant A3A, FAM/TAMRA ssDNA deamination fluorescence | 0.41% of 330,000 active;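 active means at least 40% inhibition at 20 µM here, with at most 30% in a related deaminase screen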;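 further: plate controls were A3A with DMSO for no effect and wells lacking A3A enzyme for full effect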
APOBEC3G inh: APOBEC3G DNA deaminase inhibitors, primary screen, biochemical, fluorescence, single-stranded DNA substrate, uHTS. inhibition, % at 20 µM. DNA dC->dU-editing enzyme APOBEC-3G (Homo sapiens), Q9HC16. 0.28% of 330,000 active. recombinant A3G, ssDNA deamination FAM/TAMRA fluorescence;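 active means inhibition of at least 40% at 20 µM, with no more than 30% in the related APOBEC3A deaminase screen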;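 further: plate controls were DMSO wells with A3G for no effect and wells lacking A3G enzyme for full effect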
FAS-TE inh: FAS thioesterase domain inhibitors, primary screen, biochemical, fluorescence intensity, uHTS. Fatty acid synthase (Homo sapiens), P49327. recombinant FAS-TE, OMFH fluorogenic substrate, fluorescence endpoint. inhibition, % at 15 µM. 0.67% of 360,000 active. AID 602261, 2012;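 active means compounds whose normalised, plate-corrected inhibition of enzyme fluorescence in the single-dose primary screen is 50% or more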;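 further: 0% = DMSO with enzyme and 100% = substrate without enzyme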
GC-A act: GC-A stimulated cGMP production enhancers – HEK293 GC-A cells, cGMP TR-FRET, EC30 ANP, primary screen. AID 1671463, 2021. 0.14% of 370,000 active. activation, % at 10 µM. Atrial natriuretic peptide receptor 1 (Homo sapiens), P16066. 0% at EC30 ANP, 100% saturating ANP; in the data active means activation above about 40%
Target sequence (P16066 whole entry, looked up): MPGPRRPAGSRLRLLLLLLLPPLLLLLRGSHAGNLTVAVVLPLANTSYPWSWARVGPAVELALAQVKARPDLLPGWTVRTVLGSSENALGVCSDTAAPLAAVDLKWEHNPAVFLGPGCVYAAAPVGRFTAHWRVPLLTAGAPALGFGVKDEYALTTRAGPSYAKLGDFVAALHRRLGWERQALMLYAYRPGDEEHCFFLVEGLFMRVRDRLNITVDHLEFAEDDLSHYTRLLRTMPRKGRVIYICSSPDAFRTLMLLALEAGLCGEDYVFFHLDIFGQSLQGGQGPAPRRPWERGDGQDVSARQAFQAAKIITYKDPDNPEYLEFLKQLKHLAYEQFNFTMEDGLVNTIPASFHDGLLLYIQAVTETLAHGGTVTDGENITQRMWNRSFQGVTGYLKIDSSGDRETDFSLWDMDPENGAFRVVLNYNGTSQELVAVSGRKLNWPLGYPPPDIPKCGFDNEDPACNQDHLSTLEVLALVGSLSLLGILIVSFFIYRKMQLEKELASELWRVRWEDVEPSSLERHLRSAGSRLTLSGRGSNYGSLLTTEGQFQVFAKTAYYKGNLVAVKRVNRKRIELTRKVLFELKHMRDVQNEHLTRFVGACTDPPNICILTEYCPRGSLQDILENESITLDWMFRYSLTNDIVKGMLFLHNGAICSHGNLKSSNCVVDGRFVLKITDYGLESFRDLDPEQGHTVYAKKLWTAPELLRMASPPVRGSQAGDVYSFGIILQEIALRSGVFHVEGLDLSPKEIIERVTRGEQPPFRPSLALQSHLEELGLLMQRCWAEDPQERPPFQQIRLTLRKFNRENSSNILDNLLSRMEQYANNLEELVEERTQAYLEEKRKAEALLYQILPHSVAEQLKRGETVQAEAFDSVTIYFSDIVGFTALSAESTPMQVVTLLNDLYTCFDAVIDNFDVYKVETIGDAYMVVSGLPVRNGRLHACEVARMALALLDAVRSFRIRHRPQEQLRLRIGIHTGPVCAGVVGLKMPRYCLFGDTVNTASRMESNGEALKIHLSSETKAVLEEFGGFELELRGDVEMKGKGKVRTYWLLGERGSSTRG
FAS-TE conf: FAS thioesterase domain inhibitors, confirmation, biochemical, fluorescence intensity, single concentration | shares compounds with FAS-TE inh | recombinant FAS-TE, OMFH fluorogenic substrate | inhibition, % at 15 µM | 45% of 2,300 active;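 active means compounds inhibiting the enzyme by at least 50% at 15 µM in any one of the replicates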;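 further: 0% = enzyme with DMSO only and 100% = wells lacking enzyme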
An asterisk follows results filed as active; x = no result given.

SMILES	GC-B act	APOBEC3A inh	APOBEC3G inh	FAS-TE inh	GC-A act	FAS-TE conf
CCN(CC)S(=O)(=O)c1ccc(C)c(C)c1	-1.1	0.6	-0.4	-10.2	4.9	x
CCOC(=O)[C@]12CCCCC/C=C\1N(Cc1ccc(OC)cc1)C(=O)[C@H]2CC(=O)NCc1ccc(OC)c(OC)c1	-1.1	x	x	x	-1.9	x
Cc1ccc(Cn2cc(CN3[C@H](C)COc4cc(Br)ccc4S3(=O)=O)nn2)cc1	-0.7	x	x	x	-1.4	x
Cc1ccc(C=Nn2c(-c3n[nH]c4c3CCC4)n[nH]c2=S)s1	-2.6	x	x	x	-3.4	x
COC(=O)CN1C(=O)[C@H]2[C@@H](/C=C/c3ccccc3)N3C(=O)CN(Cc4ccc(-c5ccccc5)cc4)C(=O)[C@@]3(C)[C@H]2C1=O	3.0	-1.4	0.3	3.2	13.6	x
O=C(c1ccccc1)N(C(=O)c1ccccc1)c1ncnc2c1C(c1ccccc1)c1c(ccc3ccccc13)O2 (stereo not drawn)	-2.0	2.7	1.5	62.2*	-3.6	9.4
CCC(C)(C)C1CCc2[nH]nc(C(=O)NCCCNC(=O)OC(C)(C)C)c2C1 (stereo not drawn)	-6.6	-3.6	0.1	69.4*	-5.5	49.6*
Cc1ccc(NC(=O)NNC(=O)Cn2nc(-c3ccccc3)c(-c3ccccc3)c(C#N)c2=O)cc1	-4.7	-2.8	-4.4	68.1*	-1.9	57.6*
O=c1oc(-c2ccccc2Br)nc2ccccc12	-3.2	-2.2	-8.9	60.6*	0.7	52.8*
COC(=O)c1cccc(N2CCCC2=O)c1	2.0	-6.1	-5.3	-9.9	-1.2	x
Cc1onc(C(=O)N2CCN(C(c3ccccc3)c3ccccc3)CC2)c1Br	2.8	x	x	x	-5.3	x
O=C(NCc1ccccc1)/C(=C\c1cccc([N+](=O)[O-])c1)NC(=O)c1ccco1	2.1	x	x	68.0*	-0.2	76.2*
Cc1ccc(S(=O)(=O)/C(C#N)=C/c2c(N3CCN(Cc4ccccc4)CC3)nc3ccccn3c2=O)cc1	-3.3	-2.5	-2.6	81.4*	0.6	7.5
Cc1ccc(-c2c(C(=O)N(C)Cc3ccccc3)oc(=O)c3ccccc23)cc1	-9.5	-1.6	-7.0	53.6*	-6.3	51.1*
CNCCCNC(=O)c1ccc(/C=N/O)nc1	-2.8	0.4	-6.8	-3.1	-1.3	x
CCO[C@@H]1OC(C(=O)NCc2ccccc2)=C[C@H](C(C)(C)C)[C@H]1CCCO	6.0	0.2	-10.5	9.9	0.0	x
Cc1ccc(N2C(=O)N3[C@H]4c5ccccc5OC[C@@H]4[C@@H](c4ccccc4)[C@@]3(C)C2=O)cc1	x	-3.2	-4.0	55.3*	x	30.2
CCn1cc(C(=O)NCc2ccc3c(c2)OCO3)c(=O)c2cc(S(=O)(=O)N3CCOCC3)ccc21	6.5	-1.4	-1.5	6.3	8.9	x
O=C(NN1C(=O)C2C(c3ccccc3)C=CC(c3ccccc3)C2C1=O)c1cccc(Br)c1 (stereo not drawn)	3.7	0.2	-2.5	53.8*	4.6	45.4*
COC(=O)[C@@]1(C(C)C)N=C(c2cc(OC)c(OC)c(OC)c2)[C@]2(O1)C(=O)N(Cc1ccc(OC)cc1)c1ccc(Br)cc12	-15.9	x	x	53.1*	-21.2	14.4
Nc1nc2c(Br)ccc(Br)c2cc1C(=O)NCc1cccc2ccccc12	-10.1	x	x	6.9	2.6	x
O=C(O)CCCNc1c(C(=O)Nc2ccc(Cl)cc2)cc([N+](=O)[O-])cc1[N+](=O)[O-]	1.0	-3.1	-0.6	74.0*	-1.0	81.1*
C[C@H](CO)N1C[C@H](C)[C@@H](CN(C)S(=O)(=O)c2ccc(F)cc2)Oc2c(NC(=O)Nc3ccc(C(F)(F)F)cc3)cccc2C1=O	0.5	-2.3	-4.7	50.3*	1.1	46.9
CCOC(=O)[C@]12CCCC3=C1N(CCC3)C(=O)[C@@H](CC(=O)N1CCOCC1)C2	4.1	x	x	x	0.2	x
COc1ccc([N+](=O)[O-])cc1NC(=O)CCCOc1ccccc1	-0.8	-1.5	-9.0	67.8*	2.7	70.6*
SMILES	GC-B act	APOBEC3A inh	APOBEC3G inh	FAS-TE inh	GC-A act	FAS-TE conf
COc1ccc2cc3cc(C(=O)N4CCCCC4C)oc3nc2c1 (stereo not drawn)	7.2	-1.0	-1.3	75.4*	2.4	62.4*
O=C(CCSc1ccccc1Cl)Nc1cccc([N+](=O)[O-])c1	-9.6	-0.4	-2.5	52.4*	-0.7	18.4
CC(C)NC(=O)N(C)C[C@H]1Oc2c(NC(=O)Nc3ccc(C(F)(F)F)cc3)cccc2C(=O)N([C@H](C)CO)C[C@@H]1C	0.0	-3.5	-4.0	82.4*	-0.3	85.7*
O=C(OCc1ccc([N+](=O)[O-])cc1)c1cc([N+](=O)[O-])ccc1N1CCOCC1	3.9	-0.9	-6.2	79.8*	1.0	75.8*
O=C(Nc1cccc(S(=O)(=O)NC2=NCCCCC2)c1)c1cc(-c2ccc(Cl)cc2)nc2ccccc12	-5.2	-3.2	-8.5	57.3*	0.0	26.5
O=C(CSc1nnc(-c2ccccc2)n1-c1ccc(Cl)cc1)Nc1ccccc1-c1ccccc1	-12.8	x	x	x	-15.1	x
CC(C)(C)c1ccc(S(=O)(=O)N2CCC(c3cn4ccccc4n3)CC2)cc1	-1.1	x	x	x	-1.8	x
CCOC(=O)C1CCN(C(=O)c2cc3c(ccc4ccccc43)o2)CC1	-6.5	-2.8	-2.3	15.4	-1.0	x
COC(=O)[C@]12C[C@H](CC(=O)NCc3ccc(OC)c(OC)c3)C(=O)N(Cc3cccc4ccccc34)C1=C[C@H](C(C)(C)C)O[C@@H]2C	5.2	x	x	x	-3.6	x
COc1ccc(C2=C(C=C(C#N)C#N)C(c3ccccc3C)c3ccccc3O2)cc1OC (stereo not drawn)	-7.5	-0.6	-4.4	69.2*	-0.4	17.9
CCc1ccc(S(=O)(=O)c2nnn3c2nc(NCCNC(C)=O)c2ccccc23)cc1	1.2	1.9	-3.4	76.7*	5.1	78.9*
CCOC(=O)[C@@H]1[C@H]2COc3ccc(Br)cc3[C@@H]2N2C(=O)N(c3ccc(C(F)(F)F)cc3)C(=O)[C@]12C	0.3	1.8	-4.5	58.0*	-1.4	22.9
CCN(CC)S(=O)(=O)c1ccc(N2CCc3ccccc3C2)nc1	-4.5	-4.3	-5.6	63.9*	6.2	63.2*
CN1CCCCC(NC(=O)c2ccc(F)cc2)C1=O (stereo not drawn)	-0.4	x	x	x	0.8	x
